# Assay: viability profiling in RPMI8226 myeloma cells – cell-based, resazurin fluorescence, basal, 24 h, PK04 Diversity Set, profiling panel (AID 1180);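 note: RPMI8826 multiple myeloma cell line at 5000 cells per well; test concentration not given here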
# Details: higher = more signal
row,Compound,z-score
1,COCC(=C=CC[C@H](O)c1ccc(OCCO)cc1)C[C@H](O)COCc1ccccc1,1.51
2,O=C1NC(=O)C2C1C=CC(C(O)c1cc(C(F)(F)F)cc(C(F)(F)F)c1)N2Nc1ccc(Cl)cc1Cl (stereo not given),-2.37
3,COC(=O)[C@H](Cc1ccccc1)N1CC(/C=C/C2CC2)=C[C@@H]1[C@@H](O)Cc1ccccc1,-0.277
4,NC(=O)NCC#Cc1ccc2c(c1)[C@]1(C(=O)N2)[C@H](C(=O)Nc2nc3ccccc3s2)[C@H]2C(=O)O[C@H](c3ccccc3)[C@H](c3ccccc3)N2[C@@H]1c1ccc(O)cc1,-0.253
5,O=C1O[C@@H](c2ccccc2)[C@@H](c2ccccc2)N2[C@@H](c3ccc(O)cc3)[C@]3(C(=O)Nc4ccc(C#CC5=CCCCC5)cc43)[C@@H](C(=O)N3CCN(c4ncccn4)CC3)[C@H]12,-0.385
6,CC(=O)NCCCC[C@@H]1NC(=O)[C@@H]2C[C@H](C(=O)O)[C@H](c3ccc(O)cc3)N2C1=O,0.517
7,COc1cc(CO)cc(I)c1O[C@H]1C=C(C(=O)NCCO)C[C@@H](NCc2ccccc2F)[C@@H]1O,0.559
8,O=C1NCC(=O)N2[C@@H]1C[C@@H](C(=O)O)[C@H]2c1ccc(O)cc1,0.205
9,COC(=O)[C@@]1(Cc2ccc(F)cc2)[C@H]2c3cc(C(=O)N4CCCC4)n(CCF)c3C[C@H]2CN1C(=O)c1ccccc1,-0.185
10,C[C@]1(C(=O)O)c2ccccc2C(=O)N(Cc2ccccc2)[C@H]1c1ccc(CO)cc1,0.988
11,CCOC(=O)C[C@H]1[C@H](OC(=O)c2ccc(-c3ccccc3)cc2)[C@@H](NC(=O)C2CCCCC2)c2cc(OCCCO)ccc2N1C(=O)c1ccccc1,-0.95
12,O=C1O[C@@H](c2ccccc2)[C@@H](c2ccccc2)N2[C@@H](c3ccccc3OCCO)[C@]3(C(=O)Nc4ccccc43)[C@@H](C(=O)NC[C@H](O)c3ccccc3)[C@H]12,-6.99
13,C=CC1c2cc(O)c(OC)cc2CCN1Cc1sc2ccccc2c1Cl (stereo not given),-0.802
14,CC(C)CN1C(=O)[C@@]2(c3ccc([N+](=O)[O-])cc3)CC(=O)N(CC34CC5CC(CC(C5)C3)C4)[C@@H]2c2ccc(CO)cc21,0.248
15,COCCOC(=O)N1C(=O)[C@@]2(c3cc(C#Cc4ccc(OC)cc4)ccc31)[C@H](C(=O)N1CCN(c3ncccn3)CC1)[C@H]1C(=O)O[C@H](c3ccccc3)[C@H](c3ccccc3)N1[C@@H]2c1ccccc1OCCO,0.35
16,CCOC(=O)C[C@H]1[C@H](OC(=O)Cc2ccc3c(c2)OCO3)[C@@H](NC(=O)Cc2ccc(OC)cc2)c2cc(OCCCO)ccc2N1C(=O)c1ccccc1,0.66
17,[N-]=[N+]=Nc1ccccc1C[C@]1(C(=O)NCc2ccccc2)N=C(c2ccc(OCCCO)cc2)O[C@H]1c1ccccc1,-1.84
18,COC(=O)Cn1c(C(=O)N2CCCC2)cc2c1C[C@H]1CN(C(=O)c3ccccc3)[C@@](Cc3ccc(F)cc3)(C(=O)OC)[C@@H]21,0.303

row,Compound,z-score
1,COc1ccc(NN2C(C(O)c3ccco3)C=CC3C(=O)N(C4CCCCC4)C(=O)C32)cc1 (stereo not given),-1.55
2,CCCCN1CC=CC23O[C@@H]4C=CCOC(=O)[C@@H]4[C@H]2C(=O)N(C(C)CO)[C@@H]3C1=O (stereo not given in full),-0.784
3,COc1ccc(NC(=O)O[C@H]2[C@H](OC(=O)Nc3ccc4c(c3)OCO4)[C@@H](OC(=O)Nc3ccc4c(c3)OCO4)[C@@H](OC)O[C@@H]2CO)cc1,-0.85
4,C=CCN1C(=O)[C@]2(CC=C)N=C(c3ccc(OCCCO)cc3)O[C@@H]2c2ccccc21,-3.09
5,CC1CC/C=C\[C@H]2OC34C=CCN(C(C)C)C(=O)[C@H]3N(CCCCCO)C(=O)[C@@H]4C2C(=O)O1 (stereo not given in full),0.894
6,COC(=O)[C@@]1(Cc2ccccc2)[C@H]2c3cc(C(=O)N4CCCC4)n(Cc4ccsc4Br)c3C[C@H]2CN1C(=O)c1ccccc1,-3.12
7,NCCCCCNC(=O)[C@@H]1C[C@@H]2C(=O)N[C@@H](CCCCN)C(=O)N2[C@@H]1c1cccc(OCCO)c1,1
8,CCOC(=O)C1=CC[C@@H](c2ccc([N+](=O)[O-])cc2)N(S(=O)(=O)c2ccc(C)cc2)[C@H]1c1ccccc1,0.546
9,CC(C)c1ccc(NN2C(C(O)c3ccco3)C=CC3C(=O)N(c4ccccc4)C(=O)C32)cc1 (stereo not given),-0.695
10,COC1(C)CN(Cc2ccccc2Br)[C@H](/C=C/c2ccccc2)[C@H](Cc2ccccc2)O1 (stereo not given in full),1.2
11,CC=CC(O)C1C=CC2C(=O)N(C)C(=O)C2N1N1CCCCC1 (stereo not given),-1.36
12,CCOC(=O)C1=CC[C@@H](c2cc(Cl)ccc2Cl)N(S(=O)(=O)c2ccc(C)cc2)[C@H]1c1ccc(OC)cc1,-1.97
13,C=C(CCCC)C(=O)CC[C@@H](OC(=O)c1ccccc1-c1ccccc1C(=O)O)c1cccc(OCCO)c1,-0.301
14,CC(C)(C)OC(=O)CC[C@@]1(C(=O)O)N=C(c2ccc(OCCCO)cc2)O[C@@H]1c1ccccc1CN=[N+]=[N-],-1.09
15,O=C1C[C@]2(c3ccc([N+](=O)[O-])cc3)C(=O)N(Cc3ccccc3)c3cc(CO)ccc3[C@H]2N1CC12CC3CC(CC(C3)C1)C2,-0.717
16,O=C(CS)NCCCCCCNC(=O)[C@@H]1C[C@@H]2C(=O)N3CCC[C@H]3C(=O)N2[C@@H]1c1cccc(OCCO)c1,0.356
17,CN(C)CCCCNC(=O)[C@H]1C[C@H]2C(=O)N[C@@H](CCCCN(C)C)C(=O)N2[C@H]1c1cccc(OCCO)c1,0.45
